# Measurements: PubChem BioAssay AID651725 (National Center for Advancing Translational Sciences (NCATS), 2012)
# Screen size: about 360,000 compounds; about 2,000 (0.56%) were called active. Another 2% or so got no clear call; they are omitted. Many of the other results were omitted from the sample, so actives are more common in it than they were. Unmarked numbers belong to inactive results. Cut-off read from the data, not from the text of the source: active = activity change below about -65%; inconclusive = mostly about -30% to -63%; inactive = weaker than that.
# Molecular target: Homeobox protein SIX1 (Homo sapiens) + Protein phosphatase EYA2 (Homo sapiens) (UniProt Q15475+O00167)
# Sequence (O00167 whole entry, looked up): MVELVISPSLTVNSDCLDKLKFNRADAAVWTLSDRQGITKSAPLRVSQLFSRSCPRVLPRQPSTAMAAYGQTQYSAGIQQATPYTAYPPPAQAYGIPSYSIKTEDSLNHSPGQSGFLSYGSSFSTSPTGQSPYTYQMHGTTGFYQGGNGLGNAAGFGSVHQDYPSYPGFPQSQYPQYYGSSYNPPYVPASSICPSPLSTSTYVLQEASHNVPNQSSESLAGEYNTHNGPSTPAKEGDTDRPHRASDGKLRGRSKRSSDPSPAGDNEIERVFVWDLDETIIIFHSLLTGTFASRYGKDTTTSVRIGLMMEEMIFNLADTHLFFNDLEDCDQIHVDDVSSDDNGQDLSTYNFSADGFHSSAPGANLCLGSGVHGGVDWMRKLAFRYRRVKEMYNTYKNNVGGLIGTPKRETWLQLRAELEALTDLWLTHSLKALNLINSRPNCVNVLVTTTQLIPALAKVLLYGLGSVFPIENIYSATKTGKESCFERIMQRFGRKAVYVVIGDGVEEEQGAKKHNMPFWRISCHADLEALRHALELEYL
# Sequence (Q15475 whole entry, looked up): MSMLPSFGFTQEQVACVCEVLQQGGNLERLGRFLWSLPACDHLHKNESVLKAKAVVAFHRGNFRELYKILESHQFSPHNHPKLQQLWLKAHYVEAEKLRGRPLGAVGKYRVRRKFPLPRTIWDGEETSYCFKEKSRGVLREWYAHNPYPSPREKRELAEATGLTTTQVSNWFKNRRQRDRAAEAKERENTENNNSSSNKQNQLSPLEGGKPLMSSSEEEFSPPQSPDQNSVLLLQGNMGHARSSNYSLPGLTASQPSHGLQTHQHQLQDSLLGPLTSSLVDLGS
# Experiment: qHTS Assay for Inhibitors of the Six1/Eya2 Interaction
# Details: AlphaScreen GST-Six1/His-Eya2 binding, biochemical; stronger effect = lower value
# From the text: Its expression is low or undetectable in normal adult breast tissue but the gene is over-expressed in 50% of primary breast tumors and 90% of metastatic lesions. […] Similar to Six1, Eya2 is also not expressed in most normal adult tissues, but is reexpressed in cancers. The Six1-Eya interaction is essential for proliferation during embryonic development, and both Six1 and Eya2 have been independently implicated in the same types of cancer. Because Six1 and Eya2 are embryonic genes with little expression in adult tissues, inhibitors of their expression/activity are likely to have limited side effects. Our goal is to identify inhibitors of the Six1/Eya interaction for potential cancer therapy. To this end, we have developed a homogenous AlphaScreen assay targeting the Six1/Eya interaction. We performed a large scale HTS of the Molecular Libraries Small Molecule Repository (MLSMR) to identify inhibitors of the Six1/Eya interaction as potential anti-cancer therapeutics. Compounds identified can also be used as chemical probes to better understand the biological functions of Six1 and Eya. NIH Chemical Genomics Center [NCGC] NIH Molecular Libraries Probe Centers Network [MLPCN] MLPCN Grant: DA033147 Assay Submitter (PI): Rui Zhao, University of Colorado Denver
# The first step of the 5 uL AlphaScreen assay is to dispense assay buffer (50 mM Tris, pH 8.0, 300 mM NaCl, 0.05% BSA, 0.02% Tween 20, 1 mM TCEP) into a Greiner 1536 white solid bottom microtiter plate (789175-F). Five microliters is added to Column 1, 4 uL is added to Column 2 and 3 uL is added to Columns 3 through 48. A 5X protein solution (250 nM GST-Six1 protein + 500 nM His-tagged Eya2 protein) is mixed and 1 uL is dispensed to Columns 3-48. Using a 1536 pintool, 23 nL of compound is transferred to the assay plate. A solution of 5X AlphaScreen beads is mixed (50 ug/mL Glutathione linked donor beads + Nickel chelated acceptor beads) and 1 uL is dispensed to Columns 2-48. The assay plate is incubated for one hour, with a lid, at 37 deg C in the dark. The plate is read using a Perkin Elmer Envision using an AlphaScreen protocol.
# % is set by controls: 0 for no effect and ±100 for the full control effect.
row,Structure (SMILES),activity change
1,CCc1nnc(NS(=O)(=O)c2ccc(N=Cc3c(O)n(-c4ccccc4)c(=O)[nH]c3=O)cc2)s1,1.54%
2,O=C(N/N=C/c1c(O)n(Cc2ccccc2)c(=O)[nH]c1=O)c1ccccc1,-70.8% (active)
3,O=C(N/N=C/c1c(O)n(C2CC2)c(=S)[nH]c1=O)c1ccccc1,-88.6% (active)
4,O=C(NCC(c1cccnc1)N1CCN(c2ccccc2)CC1)Oc1ccccc1 (stereo not given),-4.91%
5,O=C1NCN(c2ccccc2)C12CCN(C(c1cccs1)c1nnnn1C1CCCCC1)CC2 (stereo not given),-13.5%
6,CC(C)c1ccc(-n2c(O)c(/C=N/N3CCOCC3)c(=O)[nH]c2=S)cc1,5.13%
7,CC(C)c1ccc(OCC(=O)N2CCN(C)CC2)c(Br)c1,-2.15%
8,CC1(C)Cc2c(C#N)c(N3CCNCC3)nc(-c3ccco3)c2CS1,-3.88%
9,CCOC(=O)[C@]12Cc3cc(OC)ccc3[C@H]1N(C(C)C)C(=O)c1ccccc12,-2.51%
10,CCC(C)n1c(O)c(/C=N/Nc2nc3c(c(=O)n(C)c(=O)n3C)n2C)c(=O)[nH]c1=S (stereo not given),-86.1% (active)
11,COc1ccc(CCn2c(O)c(C=NC3CC3)c(=O)[nH]c2=O)cc1OC,-3.07%
12,O=c1[nH]c2ccccc2n1C1CCN(C(c2ccccc2)c2nnnn2Cc2ccccc2)CC1 (stereo not given),-20.3%
13,Cc1cccc(-n2c(O)c(/C=N/N3CCOCC3)c(=O)[nH]c2=S)c1,-2.01%
14,COC(=O)C[C@H]1CC[C@H]2NC[C@@H](O)COC[C@@H]2O1,4.76%
15,COc1ccc(-n2nnnc2C(c2cccc3ccccc23)N2CCC(n3c(=O)[nH]c4ccccc43)CC2)cc1 (stereo not given),-11.3%
16,CCCCC(=O)N/N=C/c1c(O)n(CC)c(=S)n(CC)c1=O,-9.7%
17,CCCCC(=O)N/N=C/c1c(O)n(-c2ccccc2)c(=O)[nH]c1=O,-83.5% (active)
18,CCC(=O)CC(c1ccc([N+](=O)[O-])cc1)c1c(O)c2ccccc2oc1=O (stereo not given),0.567%
19,CCOC(=O)[C@]12Cc3ccccc3[C@H]1N(C1CCCCC1)C(=O)c1cc(OC)ccc12,-3.21%
20,C[C@]12CCC3C(CC[C@H]4[C@H](O)[C@H](O)CC[C@]34C)C1CC[C@@H]2O (stereo not given in full),0%
21,COc1ccccc1-n1c(O)c(C=NC2CC2)c(=O)[nH]c1=O,0.906%
22,COP(=O)(NS(=O)(=O)c1ccccc1)OC,12.4%
23,O=c1[nH]c(=O)n(CCc2ccc(F)cc2)c(O)c1/C=N/N1CCCCC1,5.39%
24,CC/C(=N\NC(=O)c1ccccc1O)c1c(O)n(Cc2ccccc2)c(=O)[nH]c1=O,-9.73%
25,CCCCC(=O)N/N=C/c1c(O)n(CCC2=CCCCC2)c(=O)[nH]c1=O,-75.4% (active)
26,O=c1[nH]c(=O)n(Cc2ccccc2)c(O)c1/C=N/Nc1c(F)c(F)c(F)c(F)c1F,1%
27,O=C(N/N=C/c1c(O)n(C2CC2)c(=S)[nH]c1=O)c1ccccc1Cl,-80.8% (active)
28,O=c1[nH]c(=S)n(C2CC2)c(O)c1/C=N/N1CCOCC1,-0.819%
29,CC[C@H]1CC2CN3CCc4c([nH]c5ccccc45)C(C(=O)OC)(C2)C13 (stereo not given in full),-23.8%
30,CC12CN3CC(C)(CN(C1)C3c1cccs1)C2 (stereo not given),-7.54%
